The values that follow come from PubChem BioAssay AID493169 (National Center for Advancing Translational Sciences (NCATS), 2011).

Results filed as inconclusive are left out. The source made the active and inactive calls. Calls follow the shape of the dose curve; as a rule, active = well fitted inhibition curve with a large enough effect; inconclusive = small, poorly fitted or top-dose-only effect; inactive = flat fitted curve, though single readings scatter.
% is scaled to controls: 0 for no effect and ±100 for the full control effect; potency is read from the fitted curve at half-maximal effect.

The experiment can be described thus: CHOP2 Reporter Counterscreen Assay for Inhibitors of Ubiquitin-specific Protease USP2a.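 Also: activated enterokinase alone at 50 pM in a cell-free format rather than USP2a or CHOP2; nearly all actives have a fitted effect of over 55% in size.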 Particulars: purified enterokinase, fluorogenic substrate, 485/531 nm; series mostly up to 38.3 µM; activity change, negative = inhibition: at the top concentration. Summed up:
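Cell-free counterscreen with pre-activated enterokinase alone (50 pM final) in 20mM Tris-HCl pH 8.0, 2mM CaCl2, 2mM beta-mercaptoethanol, 0.05% CHAPS; compound preincubation 30 min RT, reporter substrate 25nM final, fluorescence read after 10 min (Ex 485/Em 531).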
As for `COC(=O)c1c(N2C(=O)CCC2=O)sc2c1CCCC2`, the “activity change, negative = inhibition” value was -0.467% (inactive).

Turning to `CCC(C(=O)Nc1nnc(-c2ccco2)s1)c1ccccc1` (stereo not given), the “activity change, negative = inhibition” value was 4.66% (inactive).

Regarding `Oc1ccccc1/C=N/Nc1ncc(Br)cn1`, the “activity change, negative = inhibition” value was -2.82% (inactive).

On to `COCCCNCCCOc1ccc(C)cc1Br`, for which the “activity change, negative = inhibition” value was 6.77% (inactive).

For the compound `CC1=NN(c2ccc(C(=O)O)cc2)C(=O)/C1=C\c1ccc(OC(=O)c2cccs2)cc1`, the Potency is 3.55 µM (active).

Turning to `O=C(CCSCc1ccc(Cl)cc1)NCCc1ccccc1`, the “activity change, negative = inhibition” value was -0.319% (inactive).

Turning to `CN(C)c1ccc(-c2ccccc2)nn1`, the “activity change, negative = inhibition” value is 2.68% (inactive).

Regarding `COC(=O)c1nnn(-c2nonc2N)c1CSc1ccccn1`, the “activity change, negative = inhibition” value was 0.244% (inactive).

With `COc1ccccc1C1NC(c2ccccc2OC)C(C)C(=O)C1C` (stereo not given), the “activity change, negative = inhibition” value is 3.82% (inactive).

`C#CCOCCOCCOCCNc1nc(N2CCN(C(=O)CCCCCCCCCCNC(=O)Cn3cc(C[C@@H](C)O)nn3)CC2)nc(N2CCN(C(=O)CCCCCCCCCCNC(=O)[C@@H]([C@H](C)CC)n3cc(CCCCCN)nn3)CC2)n1`: the Potency was 5.62 µM (active).

As to `O=C(Cc1cccs1)Nc1ccc(S(=O)(=O)N2CCCCC2)cc1`, the Potency was 7.94 µM (active).

As to `O=S(=O)(NC1CCSc2ccccc21)c1ccccc1` (stereo not given), the “activity change, negative = inhibition” value is -0.783% (inactive).

For the compound `Cc1ccccc1NC(=O)CSc1nnc(-c2ccco2)c(-c2ccco2)n1`, the “activity change, negative = inhibition” value is 8.04% (inactive).

Turning to `CCCc1cc(=O)oc2cc(C)c(CN3CCCC3)c(O)c12`, the “activity change, negative = inhibition” value was 8.44% (inactive).

In the case of `O=C(NN=Cc1ccc(N2CCOCC2)s1)c1ccc([N+](=O)[O-])cc1`, the “activity change, negative = inhibition” value is -0.184% (inactive).

With `O=C(CCN1C(=O)/C(=C\c2ccco2)SC1=S)Nc1ccc(C(=O)O)c(O)c1`, the Potency was 10 µM (active).

`Cc1cc(C)cc(OCC(=O)Nc2ccc(N3CCCC3)cc2)c1`: the Potency is 10 µM (active).

As to `CC1CCCCN1CCNC(=O)c1cnn2ccccc12` (stereo not given), the “activity change, negative = inhibition” value is 1.66% (inactive).

Regarding `O=C(CSc1nnnn1-c1ccc(F)cc1)c1ccc(O)c(O)c1`, the Potency is 12.6 µM (active).

Take `CCOC(=O)c1ccc(NC(=O)C2=C(C)Nc3nc(CCCO)nn3C2c2cccc(C)c2)cc1` (stereo not given): the “activity change, negative = inhibition” value was 5.85% (inactive).

In the case of `CC1=NC(C(F)(F)F)(C(F)(F)F)C2=C(CC(C)(C)CC2=O)N1Cc1ccco1`, the “activity change, negative = inhibition” value is 1.95% (inactive).

For the compound `COc1ccc(Cl)cc1S(=O)(=O)Nc1cccc(C(=O)O)c1`, the “activity change, negative = inhibition” value is -0.065% (inactive).

On to `CC1CCCC(NC(=O)C2N(CCCN3CCCC3)C(=O)C3C(C(=O)Nc4ccc(Cl)cc4)C4C=CC32O4)C1C` (stereo not given), for which the “activity change, negative = inhibition” value is -2.85% (inactive).

For `Cc1ccc(N2CN=c3s/c(=C\c4cccnc4)c(=O)n3C2)cc1`, the “activity change, negative = inhibition” value was 3.22% (inactive).

With `CCOC(=O)c1c(C)[nH]c(C(=O)COC(=O)CSC)c1C`, the “activity change, negative = inhibition” value was 1.66% (inactive).

Regarding `Cc1cccc(N2CCN(C(=O)CCc3nc4ccccc4[nH]3)CC2C)c1` (stereo not given), the “activity change, negative = inhibition” value was 4.52% (inactive).

Regarding `CC1(C)CC(=O)C=C(NCc2cccs2)C1`, the “activity change, negative = inhibition” value was 2.48% (inactive).

For the compound `O=C(CSc1ncccc1-c1nc2ccccc2[nH]1)Nc1ccc2c(c1)OCCO2`, the “activity change, negative = inhibition” value was 5.88% (inactive).

As for `O=C(Nc1cccc(S(=O)(=O)N2CCCC2)c1)c1cncc(Br)c1`, the “activity change, negative = inhibition” value was -5.75% (inactive).

With `CNc1cccccc1=S`, the “activity change, negative = inhibition” value is -3.13% (inactive).

On to `Cn1nc(CC(=O)NCc2ccc(F)cc2)c2ccccc2c1=O`, for which the “activity change, negative = inhibition” value is 3.02% (inactive).

Regarding `C#CCOCCOCCOCCNc1nc(N2CCN(C(=O)CCCCCCCCCCNC(=O)[C@@H](CCSC)n3cc(CCO)nn3)CC2)nc(N2CCN(C(=O)CCCCCCCCCCNC(=O)[C@H](CCCN=C(N)N)n3cc(C[C@@H](C)CC)nn3)CC2)n1`, the Potency is 2.51 µM (active).

Take `CCOc1ccccc1C(=O)N[C@H](C(=O)Nc1ccc(OC)c(S(=O)(=O)N2CCOCC2)c1)C(C)C`: the “activity change, negative = inhibition” value is 0.625% (inactive).

Turning to `O=[N+]([O-])/C(C(Cl)=C(Cl)Cl)=C(\Sc1ccccc1)N1CCCCC1`, the “activity change, negative = inhibition” value is -0.355% (inactive).

Regarding `Cc1cc(NC(=O)c2cccc(S(=O)(=O)N(C)C)c2)n(-c2ccccn2)n1`, the “activity change, negative = inhibition” value is -1.67% (inactive).

Regarding `Cc1cc(N2CCC(C(=O)NC3CC3)CC2)nc(-c2ccccc2)n1`, the “activity change, negative = inhibition” value is -2.34% (inactive).

Consider `NC(=O)CC(NC(=O)Cc1ccc(Br)cc1)c1ccc(N2CCC(Cc3ccccc3)CC2)c([N+](=O)[O-])c1` (stereo not given), for which the “activity change, negative = inhibition” value is 2.37% (inactive).

In the case of `Cc1ccc(S(=O)(=O)N2[C@@H](c3ccccc3F)C(C(=O)O)=CC[C@H]2c2ccc(Cl)c(Cl)c2)cc1`, the “activity change, negative = inhibition” value is 0.747% (inactive).

`O=C(OCC(=O)N1CCCCC1)c1cc2ccccc2cc1O`: the “activity change, negative = inhibition” value was 0.355% (inactive).

Regarding `Cc1ccc(NC(=O)CN2C(=O)N/C(=C/c3ccco3)C2=O)cc1`, the Potency is 5.01 µM (active).
